Screening results as filed in PubChem BioAssay.
Only a selection was taken, and hits are over-represented in it overall.
Methyltransferases – Primary Screen for Target Class Profiling of Small Molecule Inhibitors of Methyltransferases; calls only at 40 µM; actives 3.9% (n = 25,000); purified enzyme, MTase-Glo SAH luminescence; stronger effect = lower value; call rule not given here
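Each enzyme was reacted with SAM and its substrate, with compounds tested once at 40 uM; SAH formed was read by MTase-Glo luminescence.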
* marks the source's active call; other numbers are inactive results; i = inactive; + = active, no number; ! = not active in a repeat. % is scaled to controls: 0 for no effect and ±100 for the full control effect.

SMILES | Methyltransferases
COc1ccc(-c2ncccc2CNS(=O)(=O)c2ccc(C#N)cc2)cc1 | i
CCOCCCNC(=O)N1Cc2c(sc3c2CCCC3)-n2cccc2C1c1cccc(OC)c1 (stereo unspecified) | i
Cc1cccc(Cn2nc3n(CC(C)C)c(=O)c4ccc(C(=O)NC5CCCCC5)cc4n3c2=O)c1 | i
CCc1cc2c(cc3n2CC(C)(C(=O)NC2CCC(C)CC2)N(c2ccccc2C)C3=O)s1 (stereo unspecified) | i
C[C@@H]1C(=O)O[C@H]2[C@H]1CC[C@@]1(C)C(=O)C=C[C@@](C)(O)[C@H]21 | i
COc1ccc(CN2C(=O)c3cc4c(OC)ccc(OC)c4n3CC2(C)C(=O)NC2CCCC2)cc1 (stereo unspecified) | i
CC(=O)O[C@H]1[C@@H](O)[C@H](O[C@H]2[C@@H]3C=CO[C@@H](O[C@H]4O[C@@H](CO)[C@H](O)[C@@H](O)[C@@H]4O)[C@@H]3[C@@]3(CO)O[C@@H]23)O[C@@H](C)[C@@H]1OC(=O)/C=C/c1ccccc1 | i
CC(O)(CC(=O)O)CC(=O)OCc1ccc(O[C@@H]2O[C@H](CO)[C@@H](O)[C@H](O)[C@H]2O)cc1 (stereo partly specified) | +
O=C1NC(=O)C(c2ccccc2[N+](=O)[O-])=C1Nc1ccc(O)c(Cl)c1 | +
O=C(Nc1ccc(OC(F)(F)F)cc1)c1sccc1NCc1ccnc2ccccc12 | i
CS(=O)(=O)N1CCc2c(-c3cnc(N)nc3)nc(N3CCOCC3)nc21 | i
CC(C)CCn1c(=O)c2ccc(C(=O)NC3CCCC3)cc2n2c(=O)n(CC(=O)NC3CCCC3)nc12 | i
CC(C)CCNC(=O)C1c2c(n(C)c3ccccc23)SCC(=O)N1CCc1ccc(Cl)cc1 (stereo unspecified) | i
COc1ccc(C(=O)Cn2nc3n(C)c(=O)c4ccc(C(=O)NC5CCCCC5)cc4n3c2=O)cc1 | i
CCCCNC(=O)Cn1ccc2cc(S(=O)(=O)N3CCCCC3)ccc21 | i
CC(C)CNC(=O)c1ccc2c(=O)n(CC(C)C)c3nn(Cc4ccccc4)c(=O)n3c2c1 | i
CN1CCN(c2nc3cc(C(F)(F)F)ccc3n3cccc23)CC1 | i
CC1(C(=O)NC2CCCCCC2)Cn2c(c(-n3cccc3)c3cc(F)ccc32)C(=O)N1Cc1cccs1 (stereo unspecified) | i
N[C@@H](Cc1c[nH]c2ccc(O)cc12)C(=O)O | i
CCCn1c(=O)c2ccc(Cl)cc2n2c(=O)n(Cc3cccc(C)c3)nc12 | i
O=C1N[C@@H]2CCN(C(=O)c3ccc(-c4ccccc4)cc3)[C@@H]2C(=O)N1Cc1ccccc1 | i
COc1ccc(OC)c(CCNC(=O)CCc2nnc3n(Cc4ccccc4)c(=O)c4ccccc4n23)c1 | i
COC(=O)c1ccc2nc(C[C@@H]3C[C@@H](C(C)C)[C@H](CNC(=O)c4cccnc4)C=C3C)[nH]c2c1 | i
C=CCc1ccc(O[C@@H]2O[C@H](CO[C@@H]3O[C@@H](C)[C@H](O)[C@@H](O)[C@H]3O)[C@@H](O)[C@H](O)[C@H]2O)cc1 | i
Cc1ccc(CNC(=O)c2ccc3c(=O)[nH]c4c(C(=O)NC(C)C)sc(=S)n4c3c2)cc1 | +
SMILES | Methyltransferases
Cc1ccc(C)c(N2CCN(C(=O)CCc3nnc4n(CCc5ccccc5)c(=O)c5ccccc5n34)CC2)c1 | i
COc1ccc(N2C(=O)c3cc4ccccc4n3CC2(C)C(=O)NCCC(C)C)c(OC)c1 (stereo unspecified) | i
O=C(OC[C@H]1O[C@H](O[C@H]2CO[C@H](CO)[C@@H](O)[C@@H]2O)[C@H](O)[C@@H](O)[C@H]1O)c1ccccc1 | i
Cn1nc(-c2ccc(C(F)(F)F)cc2)nc2c(=O)n(C)c(=O)nc1-2 | +
Cc1ccc(NC(=O)CSc2nnc3n(C)c(=O)c4ccc(C(=O)NC5CCCC5)cc4n23)cc1F | i
COc1ccc(N(C(=O)Nc2c(C)cccc2C)c2cc(Nc3ccc(N4CCN(C)CC4)cc3)ncn2)c(OC)c1 | +
CC1(C(=O)NC2CCCCC2)Cn2nc(-c3ccco3)cc2C(=O)N1Cc1ccc(Cl)cc1 (stereo unspecified) | i
O=C(NC1CCCC1)c1ccc2c(=O)n(Cc3ccccc3)c3nn(Cc4ccc(F)cc4)c(=O)n3c2c1 | i
C=C1C(=O)OC[C@@H]1C/C=C(\C)CC1CC(C)C(=O)O1 (stereo partly specified) | +
O=C(/C=C/c1ccccc1O)O[C@@H]1O[C@H](CO)[C@@H](O)[C@H](O)[C@H]1O | i
CCc1ccc(N2C(=O)c3cc4sccc4n3CC2(C)C(=O)NC2CCC(C)CC2)cc1 (stereo unspecified) | i
COc1ccc(CNC(=O)c2ccc3c(=O)nc4c(-c5ccccc5F)n[nH]n4c3c2)cc1 | i
CN(CCc1ccc(Nc2ncc(-c3cccnc3)s2)cc1)Cc1ccccc1 | +
Cc1ccc(NC(=O)Cn2c(=O)oc3cc(S(=O)(=O)N4CCCC4)ccc32)cc1 | i
CCOC(=O)c1cc2n(n1)CC(C)(C(=O)NCc1ccccc1)N(c1ccc(C)c(C)c1)C2=O (stereo unspecified) | i
